Test results published in PubChem BioAssay (NCI).
About 79,000 compounds went through this panel and 15% of them were active in at least one assay; those are over-represented in the sample as a whole. Unmarked numbers belong to inactive results. Activity calls are given as the source filed them. No stated cut-off is given here; in the data, active means growth inhibition above about 70%; inactive means the rest.

experiment: NCI Yeast Anticancer Drug Screen. Data for the cln2 rad14 strain (AID 165);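 further: 0% = growth equal to vehicle treated cultures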; details: S. cerevisiae cln2 rad14 strain, at 50.0 µM, hits give high values
Summary of the method: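 Strain: cln2 rad14 yeast, altered in cell cycle control and DNA damage repair. Read-out: growth inhibition vs vehicle.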

| Compound | growth inhibition |
| --- | --- |
| CN1C(Cl)=NS(=O)(=O)c2ccccc21 | -1.3% |
| COc1cc(C(=O)CBr)c2ccc(Cl)cc2n1 | 95.3% (active) |
| CCCCCCCCCCCCCCCC(=O)N(CCCN(CC)CC)C(C)CCCN(CC)CC (stereo not given) | 76.4% (active) |
| CC1(c2ccccc2)OC1C(=O)N(c1ccccc1)c1ccccc1 (stereo not given) | 96.7% (active) |
| CCCCCCCNC1CCCc2cc(OC)ccc21 (stereo not given) | 72.5% (active) |
| Cc1ccc(S(=O)(=O)NCCSCCSCCNS(=O)(=O)c2ccc(C)cc2)cc1 | 86.9% (active) |
| COc1ccc(C2C3CCCC(C(c4ccc(OC)cc4)N2C)C32NC(=O)NC2=O)cc1 (stereo not given) | 97.2% (active) |
| CC(C)OC1=C(Cl)C(=O)c2c(cccc2[N+](=O)[O-])C1=O | 88.5% (active) |
| COC(=O)c1nnn(-c2ccc(Cl)cc2Cl)c1C(=O)c1ccc(Cl)c(Cl)c1 | 92.1% (active) |
| O=Cc1cc2c(s1)C(=O)c1sccc1C2=O | 91.7% (active) |

experiment: NCI Yeast Anticancer Drug Screen. Data for the bub3 strain (AID 167); details: S. cerevisiae bub3 mutant strain, at 5.0 µM (retest, dose inferred, filed as 0.5), hits give high values
Summary of the method: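 Compounds were applied to a genetically altered yeast strain carrying a cell-cycle control defect. Growth inhibition was scored against vehicle-treated controls.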

| Compound | growth inhibition |
| --- | --- |
| O=C1c2ccccc2C(=O)c2sc(Nc3cc(Cl)ccc3Cl)nc21 | 87% (active) |
| OCC(c1ccccc1)c1ccccc1 | 39% |
| CN(C)c1nc(=NCc2ccco2)ss1 | 32% |
| C/C=C\C=N\NC(N)=S | 2% |
| O=C(/C=N/O)c1c(-c2ccccc2)[nH]c(-c2ccccc2)c1-c1ccccc1 | 11% |
| Cc1c2ccccc2c(CO)c2cc(F)c3ccccc3c12 | 91% (active) |
| O=C(O)Cc1cccc2c(=O)c3cccc([N+](=O)[O-])c3[nH]c12 | 22% |
| Cc1ccc(SC2=C(N(C)C)C(=O)c3ccccc3C2=O)cc1 | 4% |
| O=C1C(Cl)=C(Cl)C(=O)c2cc(Cl)c(Cl)cc21 | 98% (active) |
| CC1=C(C2CO2)C(=O)C(C)=C(C2CO2)C1=O (stereo not given) | 43% |
| CCc1cc(CC)c(-c2ccco2)c(COC(=O)NC)c1 | -8% |
| COC(=O)C(=O)N(c1cc(C)ccc1C)c1cc(C)ccc1C | 3% |
| COC1=CC(=O)c2c(O)c3c(c(O)c2C1=O)C=C(C)OC3O (stereo not given) | -4% |
| O=[N+]([O-])c1ccccc1NCCO | 3% |
| CCCCCCCCCCCCCCCC[N+](C)(C)CC(=O)O | 0% |
| S=C(SSSSC(=S)N1CCCCC1)N1CCCCC1 | 40% |
| COC(O)C12OC3CO[Si](C(C)C)(C(C)C)O[Si](C(C)C)(C(C)C)OC3C1Oc1nc(=O)ccn12 (stereo not given) | -4% |
| O=C(O)c1ccccc1C(c1ccccc1)c1ccccc1 | 25% |
| OC(OC/C(I)=C(/I)COC(O)C(Cl)(Cl)Cl)C(Cl)(Cl)Cl (stereo not given) | 1% |
| COC(C)(C)[C@@H]1CCCN1C1=C(C)C(=O)OC1 | 89% (active) |

| Compound | growth inhibition |
| --- | --- |
| COc1ccc(-c2nc(C)[nH]c(=O)c2Cc2c(O)ccc3ccccc23)cc1 | 0% |
| C1CCC(CCNCCC2CCCCC2)CC1 | -8% |
| CC1=C(C)C1[N+](=O)[O-] | 49% |
| COc1ccc2c(c1)OC(c1ccccc1O)CC2=O (stereo not given) | -2% |
| CCN(CC)c1ccc(NC(CC(O)c2ccccc2)c2ccccc2)cc1 (stereo not given) | -4% |
| COc1cc(/C=C/C(=O)c2ccc3ccccc3c2)cc(OC)c1OC | 22% |
| C=CC(=C)OC | 2% |
| O=C1OC(=O)c2ccc([N+](=O)[O-])c3cccc1c23 | 0% |
| CCCOC(=O)CSC#N | 33% |
| CCCCN(CCCC)CCCCCCNc1cc(OC)cc2cccnc12 | 9% |
| CN1C(Cl)=NS(=O)(=O)c2ccccc21 | 15% |
| COc1cc(C(=O)CBr)c2ccc(Cl)cc2n1 | 87% (active) |
| CCCCCCCCCCCCCCCC(=O)N(CCCN(CC)CC)C(C)CCCN(CC)CC (stereo not given) | 53% |
| CC1(c2ccccc2)OC1C(=O)N(c1ccccc1)c1ccccc1 (stereo not given) | 22% |
| CCCCCCCNC1CCCc2cc(OC)ccc21 (stereo not given) | 21% |
| Cc1ccc(S(=O)(=O)NCCSCCSCCNS(=O)(=O)c2ccc(C)cc2)cc1 | 0% |
| COc1ccc(C2C3CCCC(C(c4ccc(OC)cc4)N2C)C32NC(=O)NC2=O)cc1 (stereo not given) | 3% |
| CC(C)OC1=C(Cl)C(=O)c2c(cccc2[N+](=O)[O-])C1=O | 38% |
| COC(=O)c1nnn(-c2ccc(Cl)cc2Cl)c1C(=O)c1ccc(Cl)c(Cl)c1 | 17% |
| O=Cc1cc2c(s1)C(=O)c1sccc1C2=O | 94% (active) |

same assay, conditions: S. cerevisiae bub3 mutant strain, at 50.0 µM (retest, dose inferred, filed as 5.0), hits give high values

| Compound | growth inhibition |
| --- | --- |
| O=C1c2ccccc2C(=O)c2sc(Nc3cc(Cl)ccc3Cl)nc21 | 98% (active) |
| OCC(c1ccccc1)c1ccccc1 | 43% |
| CN(C)c1nc(=NCc2ccco2)ss1 | 76% (active) |
| C/C=C\C=N\NC(N)=S | 7% |
| O=C(/C=N/O)c1c(-c2ccccc2)[nH]c(-c2ccccc2)c1-c1ccccc1 | 13% |
| Cc1c2ccccc2c(CO)c2cc(F)c3ccccc3c12 | 98% (active) |
| O=C(O)Cc1cccc2c(=O)c3cccc([N+](=O)[O-])c3[nH]c12 | 85% (active) |
| Cc1ccc(SC2=C(N(C)C)C(=O)c3ccccc3C2=O)cc1 | 90% (active) |
| O=C1C(Cl)=C(Cl)C(=O)c2cc(Cl)c(Cl)cc21 | 98% (active) |
| CC1=C(C2CO2)C(=O)C(C)=C(C2CO2)C1=O (stereo not given) | 99% (active) |
| CCc1cc(CC)c(-c2ccco2)c(COC(=O)NC)c1 | 72% (active) |
| COC(=O)C(=O)N(c1cc(C)ccc1C)c1cc(C)ccc1C | 59% |
| COC1=CC(=O)c2c(O)c3c(c(O)c2C1=O)C=C(C)OC3O (stereo not given) | 44% |
| O=[N+]([O-])c1ccccc1NCCO | 2% |
| CCCCCCCCCCCCCCCC[N+](C)(C)CC(=O)O | 96% (active) |
| S=C(SSSSC(=S)N1CCCCC1)N1CCCCC1 | 95% (active) |
| COC(O)C12OC3CO[Si](C(C)C)(C(C)C)O[Si](C(C)C)(C(C)C)OC3C1Oc1nc(=O)ccn12 (stereo not given) | 98% (active) |
| O=C(O)c1ccccc1C(c1ccccc1)c1ccccc1 | 79% (active) |
| OC(OC/C(I)=C(/I)COC(O)C(Cl)(Cl)Cl)C(Cl)(Cl)Cl (stereo not given) | 94% (active) |
| COC(C)(C)[C@@H]1CCCN1C1=C(C)C(=O)OC1 | 99% (active) |

| Compound | growth inhibition |
| --- | --- |
| COc1ccc(-c2nc(C)[nH]c(=O)c2Cc2c(O)ccc3ccccc23)cc1 | 1% |
| C1CCC(CCNCCC2CCCCC2)CC1 | 99% (active) |
| CC1=C(C)C1[N+](=O)[O-] | 97% (active) |
| COc1ccc2c(c1)OC(c1ccccc1O)CC2=O (stereo not given) | -9% |
| CCN(CC)c1ccc(NC(CC(O)c2ccccc2)c2ccccc2)cc1 (stereo not given) | 2% |
| COc1cc(/C=C/C(=O)c2ccc3ccccc3c2)cc(OC)c1OC | 27% |
| C=CC(=C)OC | -2% |
| O=C1OC(=O)c2ccc([N+](=O)[O-])c3cccc1c23 | 16% |
| CCCOC(=O)CSC#N | 98% (active) |
| CCCCN(CCCC)CCCCCCNc1cc(OC)cc2cccnc12 | 30% |
| CN1C(Cl)=NS(=O)(=O)c2ccccc21 | 11% |
| COc1cc(C(=O)CBr)c2ccc(Cl)cc2n1 | 97% (active) |
| CCCCCCCCCCCCCCCC(=O)N(CCCN(CC)CC)C(C)CCCN(CC)CC (stereo not given) | 99% (active) |
| CC1(c2ccccc2)OC1C(=O)N(c1ccccc1)c1ccccc1 (stereo not given) | 98% (active) |
| CCCCCCCNC1CCCc2cc(OC)ccc21 (stereo not given) | 35% |
| Cc1ccc(S(=O)(=O)NCCSCCSCCNS(=O)(=O)c2ccc(C)cc2)cc1 | -1% |
| COc1ccc(C2C3CCCC(C(c4ccc(OC)cc4)N2C)C32NC(=O)NC2=O)cc1 (stereo not given) | 97% (active) |
| CC(C)OC1=C(Cl)C(=O)c2c(cccc2[N+](=O)[O-])C1=O | 94% (active) |
| COC(=O)c1nnn(-c2ccc(Cl)cc2Cl)c1C(=O)c1ccc(Cl)c(Cl)c1 | 99% (active) |
| O=Cc1cc2c(s1)C(=O)c1sccc1C2=O | 99% (active) |
